In the supplement of paper PMC6555819:

Assays:
Assay in all cases: PBM binding z-score (relative to random genomic background probes); higher = stronger binding; sequences stand for … in GC…GCGATTGACAGCGTAGAATGAAGG
[1] = test system: FXR:RXRa (NR concentration 270 nM, RXRa partner concentration 90 nM)
Outline: (§1)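 Scanned fluorescence from custom Agilent 4×180K protein-binding microarrays was regression-normalized. Binding z-scores use random background probes as reference. Ligand-free nuclear receptor dimers were incubated on the arrays for 1 h and detected with antibodies against each partner (one per run).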

[2] = test system: LXRa:RXRa (NR concentration 270 nM, RXRa partner concentration 90 nM)
Outline: as §1

[3] = test system: LXRa homodimer (NR concentration 270 nM)
Outline: as §1

[4] = test system: LXRb:RXRa (NR concentration 270 nM, RXRa partner concentration 90 nM)
Outline: as §1

[5] = test system: LXRb homodimer (NR concentration 270 nM)
Outline: as §1

[6] = test system: PPARa:RXRa (NR concentration 270 nM, RXRa partner concentration 90 nM)
Outline: as §1

[7] = test system: PPARg:RXRa (NR concentration 180 nM, RXRa partner concentration 90 nM)
Outline: as §1

[8] = test system: PPARg:RXRa 270nM:90nM, anti-RXR (NR concentration 270 nM, RXRa partner concentration 90 nM)
Outline: as §1

[9] = test system: PPARg:RXRa 30nM:10nM, anti-RXR (NR concentration 30 nM, RXRa partner concentration 10 nM)
Outline: as §1

[10] = test system: PPARg:RXRa 90nM:30nM, anti-RXR (NR concentration 90 nM, RXRa partner concentration 30 nM)
Outline: as §1

Sequence	PBM binding z-score [1]	PBM binding z-score [2]	PBM binding z-score [3]	PBM binding z-score [4]	PBM binding z-score [5]	PBM binding z-score [6]	PBM binding z-score [7]	PBM binding z-score [8]	PBM binding z-score [9]	PBM binding z-score [10]
ATCGAAAGGTCGAGGTGAGTCTAGAGAAAGGGAA	4.71	3.71	0.045	2.76	0.53	4.63	3.46	3.62	1.16	2.32
ATCTGTAGGTAACAAGTTCAGTGAAAGAGAGGAC	0.84	0.812	0.628	0.805	0.615	1.59	1.51	2.08	0.821	1.57
ATCTCTAGGTAAGACTCAGTTCAGTGAGGAACGC	0.151	0.565	0.658	-0.0789	0.649	0.134	0.166	0.25	0.0695	0.181
TCTGCTAGGTGAGTTGGTCAGCTAACGAGCTGCC	-0.433	-0.56	-0.902	-0.937	-0.888	-0.304	-0.825	0.406	0.873	0.748
GCTATTAGTTGAAAGGGCCACCGAATGATTCTCG	-0.0568	0.0381	-0.327	-0.256	-0.647	0.401	0.611	1.6	0.211	0.953
AGAACGAGGGCTCGCTGAGTTGATAGCAGAGTAG	-0.628	-0.88	-0.835	-0.918	-1.31	-0.747	0.239	-0.824	-0.528	-0.552
TCTCGGAGGACACGAAAGGCCAGAGCTCGACATC	0.554	-0.137	-0.548	-0.341	-1.2	0.0543	0.264	0.908	1.86	1.56
ACTAGTTGGTCAGCTGATGTCACACACAATTCGG	0.0768	-0.317	-0.115	0.235	-0.112	0.0483	0.943	0.0634	0.0518	0.0179
TGAATGAGGCTATAAGATCAGGGAACGTTGCAAA	-0.518	-0.611	-0.669	-0.726	-0.998	-0.176	0.387	0.203	0.0907	-0.0194
TCTTGTAGATCAACAGGAGGTTATGAAAGATCGA	0.335	1.2	0.215	0.914	-0.0997	1.2	0.228	1.25	2.43	1.78
TCATATAGGTAATACAGGTGAAAGACGGCATCTA	1.16	1.28	0.842	0.947	0.0154	1.94	1.92	2.73	4.26	3.41
TTACCAAGGTGCAAGGTCGTTGATGCACGCCTTG	0.786	1.16	0.129	0.668	-0.474	2.06	2.28	3.87	1.91	3.42
GGAACGAGGGCATTCGAGTTGATAACATGGCGAT	1.09	1.76	-0.0799	0.415	-0.451	1.56	1.3	0.636	-0.0941	0.231
CCTTACGGGTCAGTCCAGGTTATAGCATCGGAGT	3.69	3.88	0.251	1.74	-0.12	2.85	1.11	1.64	0.319	0.821
ATCTCTAGGTAAGACTCAGTTCTGTGAAGAACGC	0.335	0.184	0.199	0.00724	0.696	0.118	-0.0876	-0.0102	-0.0402	-0.012
ACTAGTTGGCCAGCTGAGGTCACACACAATTCGG	2.99	2.85	1.49	3.25	-0.00517	3.54	1.55	1.67	0.296	1.05
CCTATTAGTTGACCATAAGGGCAACCGTAGCTCG	0.644	0.364	0.502	0.478	0.7	0.679	0.376	0.487	0.0256	0.357
CCTACTCGGCCAAGGTCATTGATCAGTCAAAGCA	3.57	3.69	2.12	3.18	0.93	3.52	1.32	2.35	0.335	1.69
CATACTGGGCCACGAAAGGTCATTGATTCAGTGA	3.98	5.28	5.21	4.44	0.817	4.52	4.46	4.67	1.9	3.84
TCTTGTAGATCAAACAGGTTAAGAAAGCCTGAGT	0.553	0.608	0.121	0.509	-0.073	1.1	-0.134	1.44	2.65	2.3
TGTCAAAGTTCAAATGTAACGTAAGTATCCACAC	7.51	6.72	5.84	4.79	3.48	5.53	8.25	7.12	5.15	6.93
ACTATTAGTTGAGATGAGGGCAACCGATAGGTTG	1.23	0.291	0.338	0.212	0.0544	0.427	0.607	0.07	0.15	0.083
CGTCCTAGGTCAGCAGGTCAGTGAAAGCGACGTG	2.92	2.04	0.0283	1.6	-0.603	3.23	2.32	3.21	0.151	1.87
TCATATAGGTAAAGGTGATAGTCGAACGATATGA	0.212	0.601	-0.19	0.539	-0.129	2.02	2.72	3.48	3.92	3.51
CCGACTGGGGCAGAAAGGTTACTATACCATCCGG	-0.369	-0.0108	-0.29	0.722	-1.04	1.5	1.63	2.14	0.485	1.52

Sequence	PBM binding z-score [1]	PBM binding z-score [2]	PBM binding z-score [3]	PBM binding z-score [4]	PBM binding z-score [5]	PBM binding z-score [6]	PBM binding z-score [7]	PBM binding z-score [8]	PBM binding z-score [9]	PBM binding z-score [10]
CCTTACGGGTCACGAGGTTCTAGCACGACGAGCG	6.53	4.22	-0.19	3.53	0.0881	5.66	6.59	6.31	3.2	5.36
CCTTACAGGTCACTCCAGGTTATAGCATCGGAGT	5.51	7.41	5.05	5.43	1.27	4.75	3.81	3.66	1.52	2.79
GCAGACAGGTGAAACGCAGGTAAGTCAGGGTGGC	-0.334	-0.134	-0.679	-0.502	-0.938	0.476	0.369	-0.16	-0.946	-0.534
TCATAAAGGTAAAGGTGAAAGTCGAACGATATGA	1.63	1.78	-0.143	1.63	-0.307	3.51	4.7	5.2	5.07	5.53
GCTTACGGGTCAAAGGTTATAGCGTGAATAGAAT	7.45	5.66	0.631	5.61	0.387	6.97	11	9.25	9.52	9.99
CCTACTGGGTCAAGGTCATTGATCAGTCAAAGCA	6.14	5.13	2.13	4.83	0.0227	6.04	8.59	7.05	5.09	6.81
ATCTCTAGGTAAAGGTTCAGTGAATCCCGAGGAT	0.405	0.578	0.436	0.491	0.67	2.93	4.99	5.83	3.95	5.85
ATCTCTAGGTAAGAGTTCAGTGAATCCCGAGGAT	0.291	1.13	0.982	0.873	0.69	3.22	5.23	6.11	4.98	6.44
AATATTAGTTGACTTAGGGCAACCGATACGACGC	0.123	0.163	0.741	0.405	0.26	0.162	1.09	0.355	0.448	0.286
GATACCGGGTCAAGGCCAGAGTACGCGTATTGAT	4.87	2.87	-0.172	2.45	-1.08	5.08	5.25	4.57	1.31	3.21
CCTGCTAGGTCATGGTCAGCTTATCTACAGTATG	3.54	2.53	0.0847	1.71	-0.512	3.19	2.2	2.64	0.566	1.77
TCATATAGGTAATACAGGTGAAACTCGGCATCTA	1.07	1.41	0.63	1.14	0.362	2.28	1.85	2.56	3.88	3.33
AGTCAAAGTTCACTAGGTAACGCAAGATTCAGCT	5.26	4.86	2.69	2.93	0.956	4.83	7.22	6.82	3.62	6.03
AGAATGAGGTTAAGATCGGGGAAACAGAATACAT	2.13	4.69	-0.244	2.3	0.08	3.65	2.06	2.53	0.954	1.75
GGAAAGAGGGCATTCGAGTTGATAGCATGGCGAT	1.74	2.82	0.148	1.13	0.213	1.92	0.905	1.19	0.366	0.958
CAGCCTAGGTCATGGCCAGTATAGGAGGAACGTT	4.47	3.18	-0.187	1.92	-0.552	3.81	2.34	2.86	0.578	1.71
CCTACTGGACCAAAAAGGTCATTGATGCCGATAA	3.74	4.82	4.22	4.55	1.28	4.55	2.13	3.38	1.31	2.53
CCAGACAGGTGTGAAGGTAACTCAGCCTCGATTA	-0.289	-0.378	0.0718	-0.315	-0.724	-0.298	0.084	-0.131	-0.615	-0.443
CCGACTGGCGCAAGGTTACCATAACGCACAGCCA	0.175	0.561	-0.255	0.645	-0.776	0.766	0.701	-0.0732	-0.409	-0.61
CCTTACGGGTCACGCCAGGTTATAGCATCGGAGT	6.4	6.03	0.573	4.1	-0.0774	5.57	6.03	6.08	2.72	4.76
CGTCCAAGGTCAATGCTAGGTGAGTGAAAGCATT	5.97	4.36	0.361	3.28	0.445	4.69	3.49	4	0.812	2.99
CAAACTAGGTCAATGGTCAAAGTCGAGCCAACCA	3.39	2.76	0.566	2.15	0.29	5.6	9.78	8.03	7.9	8.7
ACTATTAGTTGACTTAGGGCAACCGGTACGACGC	0.0418	0.216	0.333	0.0684	0.939	0.187	0.638	0.108	0.302	0.142
CAGCCTAGGTCAGGTCCAGTATAGGAGGAACGTT	1.07	0.851	-0.352	0.578	-1.03	1.24	0.465	0.541	-0.0378	0.231
